# Screens as filed in PubChem.
# SKKanGAS inh: S. pyogenes SKKanGAS growth inhibitors in kanamycin, primary screen, streptokinase expression inhibitor project, SKKanGAS strain, BacTiter-Glo luminescence. 300,000 compounds, 1.3% hits. 6 h. AID 1662, 2009. inhibition, % at 7.5 µM;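 active means mean replicate score, as percent of positive control median, at least 50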;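 further: strain carries kanamycin resistance gene driven by streptokinase promoter and grows in 40 µg/ml kanamycin; loss of luminescence reflects streptokinase promoter inhibition or plain growth inhibition; 0% = median of DMSO wells and 100% = positive control at its reference dose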
# tim23-1 inh: growth inhibitors of tim23-1 mutant yeast, primary screen, luminescence, uHTS | AID 463212, 2010 | 330,000 compounds, 1.3% hits | inhibition, % at 20 µM | S. cerevisiae tim23-1 growth, BacTiter-Glo luminescence, 24 h;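 active means growth inhibition of the mutant yeast at or above 50%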;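 further: temperature-sensitive mutant grown at 25 °C; plate controls were DMSO-treated mutant yeast for no effect and medium wells lacking yeast for full effect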
# TIM10 inh: growth inhibitors of isogenic TIM10 control yeast, primary screen, counter-screen for tim10-1 yeast inhibitor project, luminescence, uHTS | S. cerevisiae TIM10 strain growth, BacTiter-Glo luminescence, 24 h | inhibition, % at 10 µM | 330,000 compounds, 1.4% hits;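 active means inhibition of 40% or more at the single tested concentration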;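 further: wild-type TIM10 isogenic control strain grown at permissive 25 °C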
# NALP3 yeast inh: NALP3 inflammasome inhibitors in reconstituted yeast, primary screen, luminescence, uHTS | Yeast reconstituted NLRP3/ASC/caspase-1, beta-gal luminescence, 24 h | inhibition, % at 10 µM | 330,000 compounds, 0.39% hits | AID 2825, 2010;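 active means inhibition of 50% or more; inactive means inhibition below 50%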;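 further: plate controls were induced DMSO wells for no effect and uninduced yeast grown without galactose for full effect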
# tim10-1 inh: growth inhibitors of tim10-1 mutant yeast, primary screen, luminescence, uHTS; S. cerevisiae tim10-1 ts strain growth, BacTiter-Glo, 24 h; inhibition, % at 20 µM; 330,000 compounds, 2.2% hits;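 active means inhibition of at least 40%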;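 further: mutant grown at 25 °C; 0% = DMSO wells with yeast and 100% = wells holding no yeast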
# PfHsp90 yeast 2: growth inhibition of PfHsp90-expressing yeast, primary screen, antimalarial PfHsp90 inhibitor project, S. cerevisiae, BacTiter-Glo luminescence, single point, set 2 | BacTiter-Glo ATP, 48 h; yeast lacking PDR1 and PDR3 efflux regulators | inhibition, % at 9.4 µM | 310,000 compounds, 0.32% hits | AID 504621, 2011;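 active means every replicate shows inhibition above about 80%, whatever the replicate mean, limit read from the data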;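 further: 0% = DMSO neutral controls and 100% = 20 µM radicicol positive controls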
# NALP3 yeast conf: NALP3 inhibitors retested in yeast, confirmation, luminescence, single concentration; inhibition, % at 10 µM; AID 435006, 2010; shares compounds with NALP3 yeast inh; 1,300 compounds, 81% hits; yeast expressing human NALP3; in the data active means inhibition above about 48%
# Casp1 ASC ctr: CASP1-PYCARD signaling inhibition in yeast, confirmatory test, counterassay for NLRP3 inhibitor program, one-dose | yeast expressing Caspase-1-ASC, luminescence counter screen | shares compounds with NALP3 yeast inh | inhibition, % at 10 µM | 1,000 compounds, 66% hits
# NALP3 yeast rt: NALP3 inhibitors in yeast, repeat test, confirmation, luminescence, single concentration, retest; shares compounds with NALP3 yeast inh; yeast expressing human NALP3, luminescence read-out; inhibition, % at 10 µM; 1,000 compounds, 53% hits
# tim10-1 conf: growth inhibitors of tim10-1 mutant yeast, confirmation, single concentration, luminescence, S. cerevisiae | shares compounds with tim10-1 inh | S. cerevisiae tim10-1 ts strain growth, BacTiter-Glo, 24 h | inhibition, % at 20 µM | 7,400 compounds, 56% hits;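 active means inhibition of yeast growth at or above a set limit in either of two repeat tests at 20 µM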;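 further: tim10-1 mutant grown at permissive 25 °C to find synthetic lethal compounds; 0% = DMSO yeast wells and 100% = medium wells without yeast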
# * hit, by the source's call; x = not tested or not shown. Sampled rows, rich in hits. Any-hit rate of the full collection: about 4.6%. Unless noted, no stated cut-off is given here; in the data, active means inhibition above about 50%; inactive means the rest.
SMILES,SKKanGAS inh,tim23-1 inh,TIM10 inh,NALP3 yeast inh,tim10-1 inh,PfHsp90 yeast 2,NALP3 yeast conf,Casp1 ASC ctr,NALP3 yeast rt,others
O=C(OCC(=O)N1CCCc2ccccc21)c1ccc(Br)o1,-1,4,-12,0,21,-8,x,x,x,
Cc1cc(C)nc(Sc2ccc(C=O)cc2[N+](=O)[O-])n1,-9,15,11,1,19,-30,x,x,x,
CC(Oc1ccc(F)cc1)C(=O)Nc1nc(-c2ccccn2)cs1 (centres undefined),107*,34,27,55*,42*,-15,73*,82*,74*,tim10-1 conf=30
O=C(CC1C(=O)NCCN1C(=O)c1ccc([N+](=O)[O-])cc1)Nc1ccc(F)cc1 (centres undefined),0,2,-5,3,-11,-8,x,x,x,
NNC(=O)c1cc2ccccc2cc1NS(=O)(=O)c1ccccc1,9,30,2,6,20,-5,x,x,x,
Nc1ncnc(N2CCOCC2)n1,x,x,x,x,x,13,x,x,x,
O=C(CSc1ncn[nH]1)N1CCOCC1,4,9,-9,14,1,-1,x,x,x,
CCN(CC)c1ncnc2sc3c(c12)CCC3,-3,34,0,61*,33,x,64*,67*,57*,
CCOC(=O)CNC(c1ccccc1)c1cc(Br)ccc1NC(=O)OCC (centres undefined),18,22,20,7,30,-2,x,x,x,
Cc1cc2c(cc1C)CSC(c1ccccc1O)SC2,23,39,34,59*,62*,-40,64*,63*,55*,tim10-1 conf=35*
O=C(Cc1c(Cl)cccc1Cl)OCC(=O)N1CCOCC1,x,-3,-9,6,-2,-22,x,x,x,
Cc1ccccc1C(=O)Nc1nnc(SC(C)C)s1,15,36,22,51*,-1,-11,38,71*,63*,
COc1ccc(OCc2nnc(SCC(=O)Nc3ccccc3F)o2)cc1,-5,9,5,11,-5,19,x,x,x,
CCCSc1ccc2nc(-c3ccccc3)cn2c1,9,36,27,51*,45*,40,61*,72*,61*,tim10-1 conf=18
Cc1cc(Cl)ccc1OCC(=O)OCC(=O)NCCNC(=O)COC(=O)COc1ccc(Cl)cc1C,x,x,x,x,x,16,x,x,x,
O=C(NCCCN1CCOCC1)c1cccnc1SCc1ccccc1Cl,-8,-2,-5,19,14,-13,x,x,x,
O=C(CN(C1CCCCC1)S(=O)(=O)c1ccc(F)cc1)Nc1ccc2c(c1)OCO2,-2,36,22,51*,45*,10,56*,45,35,tim10-1 conf=21
COc1cccc(NC(=O)CSc2nc3ccccc3cc2Cc2ccccc2)c1,34,0,9,13,15,12,x,x,x,
CCOc1ccc(CCNC(=O)COc2cccc(-n3cnnn3)c2)cc1OCC,15,-8,-5,7,2,-2,x,x,x,
CCOc1cc(C=O)ccc1OCCSc1ccc(C)cc1,1,16,-3,65*,0,-10,69*,65*,39,
Clc1ccc(CSc2ncnc3c2ncn3C2CCCCO2)cc1 (centres undefined),x,x,x,x,x,-2,x,x,x,
Cc1cc(OCc2nc3ccccc3s2)ccc1N,-8,23,22,55*,16,-17,42,x,x,
CCCCCCCCCCCCCCCC[N+](C)(C)CC,101*,22,25,65*,79*,108*,64*,62*,68*,tim10-1 conf=-102
CC(=O)Oc1ccc2c(c1)CCC1C2CCC2(C)C(OC(C)=O)CCC12 (centres undefined),x,x,x,x,x,16,x,x,x,
O=C(Nc1ccc(-c2nc3cccnc3s2)cc1)c1ccco1,0,32,-15,51*,-52,29,72*,46,48,
SMILES,SKKanGAS inh,tim23-1 inh,TIM10 inh,NALP3 yeast inh,tim10-1 inh,PfHsp90 yeast 2,NALP3 yeast conf,Casp1 ASC ctr,NALP3 yeast rt,others
CCc1ccc2[nH]c3nc(N/N=C/c4ccc(O)cc4O)nnc3c2c1,2,4,-45,31,15,-12,x,x,x,
CC(=O)Nc1ccc(S(=O)(=O)N[C@@H](C)C(=O)OCC(=O)NC2CCCC2)cc1,x,4,12,-8,7,-4,x,x,x,
CC12CC3(C)CC(C)(C1)CC(NC(=O)N1CCCC1)(C2)C3,5,47,38,94*,36,-24,49*,98*,99*,
O=C(O)c1ccc(N=Nc2c(O)ccc3ncccc23)cc1,12,37,15,55*,42*,-24,82*,54*,53*,tim10-1 conf=34*
COc1ccc2cc(CCOC3CCCCO3)ncc2c1 (centres undefined),x,6,7,5,12,-16,x,x,x,
COc1ccc(C(=O)c2no[n+]([O-])c2C(=O)c2ccc(OC)cc2)cc1,-13,32,4,70*,7,x,80*,81*,62*,
CN(C)c1cc2c(c(N(C)C)c1)C(=O)c1ccccc1C2=O,-2,24,17,52*,44*,11,48,51*,50,tim10-1 conf=34*
O=C1c2ccsc2SCCN1Cc1ccc(F)cc1,10,6,-7,65*,24,32,72*,63*,34,
O=C(C1CCN(S(=O)(=O)c2cccc3cccnc23)CC1)N1CCn2c1nc1ccccc12,-1,17,19,80*,25,30,90*,85*,87*,
Cc1ccc(/C(N)=N/OC(=O)C(C)c2ccc([N+](=O)[O-])cc2)cc1 (centres undefined),1,42,38,-9,46*,3,x,x,x,tim10-1 conf=51*
OCCOCCN1CCN(C(=S)Nc2ccccc2)CC1,4,-6,-5,18,-7,-1,x,x,x,
